Source: PubChem BioAssay (NCATS)
Inconclusive results are not listed. Calls of active or inactive are those of the source. The call rests on the fitted dose curve; in most records, active means well fitted curve in the direction sought with a large enough effect; inconclusive means small, poorly fitted or top-dose-only effect, or another doubt; inactive means no such curve, though single readings can be large; an effect the other way counts as inactive or inconclusive.

Key:
[1] = Cellular Toxicity (caspase-3) Mesangial (AID 660); conditions: mesangial cells, normalized: DMSO 0%, 100 µM tamoxifen 100%; at 91.7 µM (top of the series);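 further: combined caspase 3 and 7 activity read by Caspase-Glo luminescence; cells exposed to compound for 16 h before the caspase read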
Method in brief: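 Caspase 3/7 activation measured by Caspase-Glo 3/7 luminescence (20 min, room temperature) following 16 h exposure of mesangial cells (1000/well); AC50 from Hill-equation fit, normalized to DMSO and 100 uM tamoxifen.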

[2] = Cellular Toxicity (caspase-3) SK-N-SH (AID 661);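 further: cells exposed to compound for 16 hours; 0% = DMSO basal and 100% = 10 µM staurosporine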
Method in brief: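 Caspase 3/7 activation was read by luminogenic substrate cleavage after 16 hour treatment of SK-N-SH cells. Signal was scaled between DMSO and 10 uM staurosporine, and concentration-response data were fitted with the Hill equation for AC50.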

[3] = Cellular Toxicity (caspase-3) H-4-II-E (AID 663); conditions: H-4-II-E rat hepatoma, scaled: DMSO 0%, 100 µM tamoxifen 100%; at 92.2 µM (top of the series);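 further: cells exposed to compound for 16 hr before readout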
Method in brief: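 Caspase 3/7 activation measured by luminescent aminoluciferin substrate cleavage after 16 hr compound treatment of H-4-II-E cells in complete medium. Increase normalized between DMSO (basal) and 100 uM tamoxifen (100%); Hill-equation AC50 from concentration-response.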

[4] = Cellular Toxicity (caspase-3) Hek293 (AID 664); conditions: HEK293 caspase-3 activation, DMSO = 0%, 100 µM tamoxifen = 100%; at 92.2 µM (top of the series);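 further: cells exposed to compound for 16 h at 37 °C before readout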
Method in brief: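 Concentration-response qHTS: caspase 3/7 activation measured by luminescent aminoluciferin substrate cleavage after 16 h compound exposure of Hek 293 cells. AC50 from Hill equation, with DMSO as basal and 100 uM tamoxifen as 100%.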

[5] = Cellular Toxicity (caspase-3) N2a (AID 665);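 further: compound exposure lasted 16 h at 37 °C before readout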
Method in brief: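 Caspase-3/7 activation measured as luminescence from Caspase-Glo reagent (1 h, room temperature) after 16 h compound exposure of mouse N2a cells. AC50 values from Hill-equation concentration-response, scaled between DMSO and 10 uM staurosporine.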

[6] = Cellular Toxicity (caspase-3) NIH 3T3 (AID 666);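 further: caspase signal read after 16 h compound exposure; 0% = DMSO basal and 100% = 100 µM tamoxifen stimulation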
Method in brief: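 Caspase-Glo 3/7 luminescence reported caspase activation in 1000 NIH 3T3 cells/well after 16 h compound exposure at 37 C. DMSO set basal and 100 uM tamoxifen set 100% stimulation; concentration-response modeled with the Hill equation for AC50.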

[7] = Cellular Toxicity (caspase-3) Renal Proximal Tubule (AID 667); conditions: Potency: caspase-3 activation;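 further: cells exposed to compound for 16 hours at 37 °C before detection; 0% = DMSO basal and 100% = 10 µM staurosporine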
Method in brief: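 Freshly isolated primary rat kidney proximal tubule cells, 1000/well, treated 16 hr at 37 °C, then Caspase-Glo 3/7 luminescence after 1 hr. Normalized to DMSO and 10 uM staurosporine; AC50 from Hill fit.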

[8] = biological target: Cytochrome P450 3A4 (Homo sapiens) (UniProt P08684); assay: qHTS Assay for Inhibitors and Substrates of Cytochrome P450 3A4 (AID 884); further: on the % scale 0 is the no-effect control and ±100 the full control effect; nearly all actives have a fitted effect of over 50% in size
Method in brief: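 Luminescent readout of luciferin produced by CYP3A4 (20 nM) dealkylation of Luciferin-PPXE, 25 uM (its KM). NADPH-driven reaction ran 60 min at RT after 10 min compound preincubation; data scaled to 57 uM ketoconazole as 100% inhibition.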

[9] = Cell Viability - LYMP2-001 (AID 921);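 further: 0% = DMSO only and full inhibition = tetraoctylammonium bromide control wells; nearly all actives have a fitted effect of over 70% in size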
Method in brief: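 Human lymphoblastoid LYMP2-001 cells, 2500 per well, in complete medium, treated 24 h at 37 C. Viability from cellular ATP by CellTiter-Glo luminescence; AC50 from Hill-equation fits of qHTS concentration-response.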

[10] = MultiTox-Fluor Cytotoxicity Assay - LYMP1-001 - Dead Cells (AID 946)
Method in brief: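 Cytotoxicity as increased dead-cell protease fluorescence (bis-AAF-R110, 485/520 nm), read 60 min after MultiTox-Fluor reagent. Human lymphoblastoid line exposed 16 h; Hill-fitted AC50, with DMSO as 0% and 15 uM tetraoctylammonium bromide as 100%.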

[11] = MultiTox-Fluor Cytotoxicity Assay - LYMP1-001 - Live Cells (AID 947);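 further: 0% = DMSO only and full inhibition = tetraoctylammonium bromide control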
[12] = Cell Viability - LYMP1-002 - Assay at 16 hr (AID 948);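 further: 0% = DMSO alone and full effect = 92 µM tetraoctylammonium bromide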
Method in brief: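 LYMP1-002 human lymphoblastoid cells, 2500/well, were treated with compounds for 16 hr at 37 C in complete medium. Viability was read as intracellular ATP by CellTiter-Glo luminescence, and AC50 was derived from a Hill fit to concentration-response data.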

[13] = MultiTox-Fluor Cytotoxicity Assay - LYMP1-002 - Live Cells (AID 955);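 further: cells exposed to compound for 16 hours; on the % scale 0 is the no-effect control and ±100 the full control effect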
Method in brief: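 After 16 h compound exposure at 37 C, live LYMP1-002 lymphoblastoid cells (2500/well) were quantified by cleavage of cell-permeant GF-AFC substrate, read at 405/510 nm after 60 min. Concentration-response fitted with Hill equation for AC50.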

[14] = MultiTox-Fluor Cytotoxicity Assay - LYMP1-002 - Dead Cells (AID 960); further: nearly all actives have a fitted effect of over 60% in size
Method in brief: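 Dead-cell fluorescence (Ex/Em 485/520) after 16 h compound exposure at 37 C of LYMP1-002 lymphoblastoid cells in complete medium; AC50 by Hill equation, with data scaled between DMSO and 15 uM tetraoctylammonium bromide.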

[15] = MultiTox-Fluor Cytotoxicity Assay - LYMP1-003 - Dead Cells (AID 961); further: nearly all actives have a fitted effect of over 70% in size
Method in brief: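 Dead-cell protease release, detected as bis-AAF-R110 fluorescence at 485/520 nm, was measured in LYMP1-003 cells after 16 h compound treatment at 37 C. AC50 values came from Hill-modeled qHTS curves normalized to DMSO (0%) and 15 uM tetraoctylammonium bromide (100%).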

[16] = MultiTox-Fluor Cytotoxicity Assay - LYMP1-003 - Live Cells (AID 962);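 further: cells exposed to compound for 16 hours at 37 °C; 0% = DMSO only and full loss = 92 µM tetraoctylammonium bromide; cytotoxic hits lower the live-cell protease signal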
Method in brief: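 Live-cell protease activity (GF-AFC substrate, 405/510 nm, 60 min at room temperature) after 16 h, 37 C compound exposure of human lymphoblastoid LYMP1-003 cells; concentration-response fitted to the Hill equation for AC50.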

[17] = Cell Viability - LYMP1-003 - Assay at 24 hr (AID 963);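 further: plate controls were DMSO only for no effect and tetraoctylammonium bromide positive control for full effect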
Method in brief: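 Concentration-response qHTS: ATP loss measured by CellTiter-Glo luminescence after 24 h compound exposure at 37 C. Cells were LYMP1-003 human lymphoblastoid, 2500 per well. AC50 derived via standard Hill equation modeling.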

[18] = Cell Viability - LYMP1-003 - Assay at 40 hr (AID 964); further: on the % scale 0 is the no-effect control and ±100 the full control effect; nearly all actives have a fitted effect of over 60% in size
Method in brief: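 Viability is taken as cellular ATP, read by CellTiter-Glo luminescence after 40 h of compound exposure at 37 C. Cells: human lymphoblastoid line LYMP1-003 at 2500/well; AC50 values derived by Hill-equation fitting of concentration-response data.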

[19] = Cell Viability - LYMP2-003 (AID 965);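 further: cells exposed to compounds for 24 h before reading; 0% = DMSO only and full effect = 92 µM tetraoctylammonium bromide; nearly all actives have a fitted effect of over 50% in size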
Method in brief: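 Human lymphoblastoid LYMP2-003 cells, 2500/well, exposed to compounds for 24 h at 37 C in complete medium. Viability read as intracellular ATP by CellTiter-Glo luminescence; AC50 from Hill-equation fits of qHTS concentration-response data.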

Cytochrome P450 3A4 (Homo sapiens), sequence (P08684 whole entry, looked up): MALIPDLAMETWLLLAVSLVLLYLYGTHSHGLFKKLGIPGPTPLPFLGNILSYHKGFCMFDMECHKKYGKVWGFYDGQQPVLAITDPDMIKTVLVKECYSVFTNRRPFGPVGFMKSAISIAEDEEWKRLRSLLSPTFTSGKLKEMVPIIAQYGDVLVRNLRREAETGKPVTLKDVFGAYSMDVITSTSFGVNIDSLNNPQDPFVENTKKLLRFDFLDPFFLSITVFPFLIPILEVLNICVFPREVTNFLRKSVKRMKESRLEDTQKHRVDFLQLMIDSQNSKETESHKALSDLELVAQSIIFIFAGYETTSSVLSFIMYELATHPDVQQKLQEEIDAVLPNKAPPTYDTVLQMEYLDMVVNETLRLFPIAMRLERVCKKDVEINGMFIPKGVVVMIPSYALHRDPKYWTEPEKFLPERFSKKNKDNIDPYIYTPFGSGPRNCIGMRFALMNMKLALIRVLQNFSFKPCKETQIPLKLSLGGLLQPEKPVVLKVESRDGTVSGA

CCC(C)(C)OC
inactive: caspase-3 activation [1] -0.415% | outcome [2] | caspase-3 activation [3] 0.321% | caspase-3 activation [4] -1.93% | outcome [5] | outcome [6] | Potency [7] | Potency [8] | Potency [9] | outcome [10] | outcome [11] | outcome [12] | outcome [13] | outcome [14] | Potency [15] | Potency [16] | Potency [17] | Potency [18] | Potency [19]

CC1CCC2CC1C2(C)C (centres undefined)
inactive: caspase-3 activation [1] 0.29% | outcome [2] | caspase-3 activation [3] 1.27% | caspase-3 activation [4] -2.62% | outcome [5] | outcome [6] | Potency [7] | Potency [8] | Potency [9] | outcome [10] | outcome [11] | outcome [12] | outcome [13] | outcome [14] | Potency [15] | Potency [16] | Potency [17] | Potency [18] | Potency [19]

NC(=O)c1ccccc1[N+](=O)[O-]
inactive: caspase-3 activation [1] -0.625% | outcome [2] | caspase-3 activation [3] 0.0974% | caspase-3 activation [4] 0.369% | outcome [5] | outcome [6] | Potency [7] | Potency [8] | Potency [9] | outcome [10] | outcome [11] | outcome [12] | outcome [13] | outcome [14] | Potency [15] | Potency [16] | Potency [17] | Potency [18] | Potency [19]

CC#N
inactive: caspase-3 activation [1] 1.61% | outcome [2] | caspase-3 activation [3] 0.385% | caspase-3 activation [4] 1.27% | outcome [5] | outcome [6] | Potency [7] | Potency [8] | Potency [9] | outcome [10] | outcome [11] | outcome [12] | outcome [13] | outcome [14] | Potency [15] | Potency [16] | Potency [17] | Potency [18] | Potency [19]

O=Cc1ccc(CO)o1
inactive: caspase-3 activation [1] -0.0811% | outcome [2] | caspase-3 activation [3] 1.58% | caspase-3 activation [4] -1.08% | outcome [5] | outcome [6] | Potency [7] | Potency [8] | Potency [9] | outcome [10] | outcome [11] | outcome [12] | outcome [13] | outcome [14] | Potency [15] | Potency [16] | Potency [17] | Potency [18] | Potency [19]

Clc1ccc(Cl)c(Cl)c1Cl
inactive: caspase-3 activation [1] -0.853% | outcome [2] | caspase-3 activation [3] -0.982% | caspase-3 activation [4] -1.37% | outcome [5] | outcome [6] | Potency [7] | Potency [8] | Potency [9] | outcome [10] | outcome [11] | outcome [12] | outcome [13] | outcome [14] | Potency [15] | Potency [16] | Potency [17] | Potency [18] | Potency [19]
